Reference: PubChem BioAssay (NCATS)
Inconclusive results are not listed. Where a call stands in place of a potency, no number is given. Activity calls are given as the source filed them. The call rests on the fitted dose curve; in most records, active means well fitted curve in the direction sought with a large enough effect; inconclusive means small, poorly fitted or top-dose-only effect, or another doubt; inactive means no such curve, though single readings can be large; an effect the other way counts as inactive or inconclusive.

Assays:
[1] = P-glycoprotein substrates identified in KB-8-5-11 adenocarcinoma cell line, qHTS therapeutic library screen (AID 1346987); further: nearly all actives have a fitted effect of over 65% in size
Method in brief: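 Luminescence from CellTiter-Glo, read 5 min after addition, quantified survival of KB-8-5-11 (P-gp-overexpressing) cells exposed to compounds for 72 h. AC50 was derived from concentration-response curves.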

[2] = system: Zika virus NS2B-NS3 protease (linked construct); experiment: Primary screen NINDS Rhodamine qHTS for Zika virus inhibitors (AID 1347160); further: nearly all actives have a fitted effect of over 55% in size; further: potency means the concentration at half of the fitted maximal effect
Method in brief: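 Single-chain NS2B-NS3 protease, 25 nM, pH 8.0; compounds preincubated 15 min. Activity: Rhodamine110 release from 1.5 microM substrate over 15 min, room temperature, data fitted to 4-parameter Hill.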

Furin (Homo sapiens) = Furin (Homo sapiens) (UniProt P09958); experiment: Furin counterscreen qHTS for Zika virus inhibitors (AID 1347149);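 further: purified recombinant full-length human furin enzyme at 5 nM; fluorescence gain from furin cutting a BOC-RVRR-AMC peptide substrate over 15 min; top concentration of the series differs between compounds; nearly all actives have a fitted effect of over 70% in size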
Sequence of Furin (Homo sapiens) (P09958 whole entry, looked up): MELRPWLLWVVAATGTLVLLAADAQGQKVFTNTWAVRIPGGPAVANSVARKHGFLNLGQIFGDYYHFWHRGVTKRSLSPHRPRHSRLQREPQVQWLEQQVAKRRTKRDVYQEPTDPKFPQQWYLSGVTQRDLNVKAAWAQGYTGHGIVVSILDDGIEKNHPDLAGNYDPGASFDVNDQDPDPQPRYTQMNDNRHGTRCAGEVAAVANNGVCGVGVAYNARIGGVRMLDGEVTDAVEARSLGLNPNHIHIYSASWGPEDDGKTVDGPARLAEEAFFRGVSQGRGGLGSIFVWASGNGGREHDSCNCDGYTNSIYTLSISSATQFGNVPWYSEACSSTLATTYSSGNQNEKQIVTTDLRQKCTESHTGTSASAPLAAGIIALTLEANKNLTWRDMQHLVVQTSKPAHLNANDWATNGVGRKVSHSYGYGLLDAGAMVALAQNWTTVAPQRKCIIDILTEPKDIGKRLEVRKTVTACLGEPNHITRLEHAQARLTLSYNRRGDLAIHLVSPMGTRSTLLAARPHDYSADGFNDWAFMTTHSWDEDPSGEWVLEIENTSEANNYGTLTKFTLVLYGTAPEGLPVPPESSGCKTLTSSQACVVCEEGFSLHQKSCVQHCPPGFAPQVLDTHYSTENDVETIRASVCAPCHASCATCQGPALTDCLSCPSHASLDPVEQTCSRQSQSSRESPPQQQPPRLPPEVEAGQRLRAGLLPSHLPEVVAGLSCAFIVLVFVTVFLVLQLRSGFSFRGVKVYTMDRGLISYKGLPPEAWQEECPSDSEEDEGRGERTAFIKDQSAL
Method in brief: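 Counterscreen measures cleavage of 2 microM BOC-RVRR-AMC, below its ~15 microM Km, by 5 nM full-length human furin at pH 7.0 after a 15-min compound preincubation. Inhibition derives from the 15-min fluorescence increase at 37C.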

[3] = system: Zika virus NS2B-NS3 protease (linked construct); experiment: Confirmatory screen NINDS AMC qHTS for Zika virus inhibitors (AID 1347152); further: potency means the concentration at half of the fitted maximal effect; nearly all actives have a fitted effect of over 70% in size
Method in brief: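 Linked NS2B-NS3 protease, 1 nM, in 10 mM Tris-HCl pH 8.0, 0.01% Tween 20; compounds preincubated 15 min at room temperature. Nle-KRR-AMC 10 microM (Km 18.3 µM); 15-min fluorescence change (340/450 nm) fitted to 4-parameter Hill.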

[4] = system: Zika virus NS2B-NS3 protease (unlinked complex); experiment: Primary screen GU Rhodamine qHTS for Zika virus inhibitors: Unlinked NS2B-NS3 protease assay (AID 1347159); further: potency means the concentration at half of the fitted maximal effect; nearly all actives have a fitted effect of over 60% in size
Method in brief: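 Unlinked NS2B/NS3, 25 nM; Rhod110 peptide, 1.5 microM; compounds, up to 114 microM. Reaction run 15 min at RT in 10 mM Tris-HCl pH 8.0, 0.01% Tween 20; kinetic fluorescence change fitted with a 4-parameter Hill model.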

[5] = Confirmatory screen NINDS Rhodamine qHTS for Zika virus inhibitors (AID 1347161); further: potency means the concentration at half of the fitted maximal effect; nearly all actives have a fitted effect of over 60% in size
Method in brief: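 Kinetic fluorescence (Ex 480 nm, Em 540 nm) over 15 min with 1.5 microM Rhodamine110 peptide and 25 nM linked protease.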

[6] = system: Zika virus NS2B-NS3 protease (linked); experiment: 384 well plate NINDS AMC confirmatory qHTS for Zika virus inhibitors (AID 1347163); further: nearly all actives have a fitted effect of over 50% in size; further: potency means the concentration at half of the fitted maximal effect
Method in brief: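 Fluorescence at 355/460 nm was read after 25 minutes of cleavage of 30 microM Ac-VKTGKR-AMC at room temperature, in the dark. Before substrate addition, compounds (up to 1 mM final) sat ~15 minutes with 5, 30 or 60 nM linked protease. Signals were normalized to no-enzyme and no-inhibitor wells.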

[7] = system: Zika virus NS2B-NS3 protease (linked construct); experiment: 384 well plate NINDS Rhodamine confirmatory qHTS for Zika virus inhibitors (AID 1347164);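 further: fluorescence from protease cleavage of Ac-LKRR-rhodamine 110 substrate; nearly all actives have a fitted effect of over 65% in size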; further: potency means the concentration at half of the fitted maximal effect
Method in brief: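 Linked NS2B-NS3 protease (final 5, 30 or 60 nM) preincubated ~15 minutes with compounds, then 10 microM Ac-LKRR-Rhodamine 110 added. Fluorescence (485/538 nm) read after 25 minutes at room temperature, normalized to no-enzyme and no-inhibitor controls.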

[8] = ZIKV-mCherry secondary qHTS for Zika virus inhibitors (AID 1347158); further: potency means the concentration at half of the fitted maximal effect
Method in brief: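 Compounds were tested in Vero monkey kidney cells infected with recombinant mCherry-expressing Zika virus at MOI 1 for 48-72 h at 37 °C. Fixed cells were nuclear-stained and imaged, and infection rate was taken as the fraction of mCherry-positive cells.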

Structure (SMILES): CC(=O)Nc1cccc2c1c(Sc1ccc(Cl)cc1)c(C)n2CC(=O)O
- Potency [1]: inactive
- Potency [2]: inactive

Structure (SMILES): O=C(O)CCc1cccc(O)c1O[C@@H]1O[C@H](CO)[C@@H](O)[C@H](O)[C@H]1O
- Potency [1]: inactive
- Potency [2]: inactive

Structure (SMILES): COc1ccc(C(=O)OC2C3C=COC(OC4OC(CO)C(O)C(O)C4O)C3C3(CO)OC23)cc1OC (stereo not given)
- Potency [1]: inactive
- Potency [2]: inactive

Structure (SMILES): COc1cc(Nc2nc3ccccc3nc2NS(=O)(=O)c2cccc(NC(=O)c3ccc(C)c(OC)c3)c2)cc(OC)c1
- Potency (Furin (Homo sapiens)): inactive
- Potency [3]: 13.9 µM (active)
- Potency [4]: 3.55 µM (active)
- Potency [2]: 7.94 µM (active)
- Potency [5]: 1.97 µM (active)
- Potency [6]: inactive
- Potency [7]: inactive

Structure (SMILES): CC(C)c1ccc2c(c1)C(=O)CC1C(C)(C(=O)O)CCCC21C (stereo not given)
- Potency [1]: inactive
- Potency [2]: inactive

Structure (SMILES): C[C@@H]1O[C@@H](O[C@H]2[C@@H]3C=CO[C@@H](O[C@@H]4O[C@H](CO)[C@@H](O)[C@H](O)[C@H]4O)[C@@H]3[C@@]3(CO)O[C@@H]23)[C@H](OC(=O)/C=C/c2ccc(O)cc2)[C@H](O)[C@H]1O
- Potency [1]: inactive
- Potency [2]: inactive

Structure (SMILES): COc1cc(/C=C/C(=O)O[C@@H]2O[C@H](CO)[C@@H](O)[C@H](O)[C@H]2O)ccc1O
- Potency [1]: inactive
- Potency [2]: 8.91 µM (active)

Structure (SMILES): C/C=C/C=C/C1=C2C(=O)C3(C)C4C(C(=O)CC(O)/C=C/C)=C(O1)C1(C)C2C2(C)OC1(O)C4(C)OC23O (stereo not given)
- Potency [1]: inactive
- Potency [2]: inactive

Structure (SMILES): CC/C=C\C(O)C(O)C1=C(C)C(=O)C2(O1)C(=O)NC(OC)(C(=O)c1ccccc1)C2O (stereo not given)
- Potency [1]: inactive
- Potency [2]: inactive

Structure (SMILES): COc1cnc(-c2ccc(Cn3c(CC(C)(C)C(=O)O)c(SC(C)(C)C)c4cc(OC[C@@H]5Cc6ccccc6N5C(C)=O)ccc43)cc2)nc1
- Potency [3]: 12.2 µM (active)
- Potency [8]: 10 µM (active)
- Potency [4]: 3.98 µM (active)
- Potency [2]: 3.16 µM (active)
- Potency [5]: 2.43 µM (active)
- Potency [6]: 0.631 µM (active)
- Potency [7]: 1.78 µM (active)
